Some of the results follow. Values without a mark were called inactive.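 Rule for the calls: active = superoxide signal below 65% of the plate average of sample wells; inactive = the rest.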

This experiment is described as follows: superoxide lowering in aged yeast cells, confirmation, cherry picked compounds (AID 434994).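 Note: cells aged with compound for 7 days at 30 degrees C before staining; 100% equals mean DHE fluorescence of all compound wells on the plate.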 Conditions: S. cerevisiae aging, superoxide DHE fluorescence; at 10 µM; hits give low values.
On to `COc1cc(NC(=O)CSc2ccc(-c3cccnc3)nn2)cc(OC)c1`, for which the superoxide response (% of plate) is 123%.

For `O=C(O)C1CCCN1S(=O)(=O)c1ccc(Br)cc1` (configuration not stated), the superoxide response (% of plate) is 105%.

`COc1ccc(C)cc1S(=O)(=O)Nc1cccc(Cl)c1Cl`: the superoxide response (% of plate) was 96.3%.

Take `Cc1ccccc1NC(=O)NCC1CCN(Cc2cccc(Cl)c2)CC1`: the superoxide response (% of plate) was 94.6%.

`CSc1sc(C(=O)NNC(=O)c2ccc(Cl)cc2)c2c1C=CCC2`: the superoxide response (% of plate) is 104%.

On to `COc1ccc(CCNC(=O)c2ccccc2-c2ccccc2C(=O)O)cc1OC`, for which the superoxide response (% of plate) was 108%.

Consider `Cc1ccc(NC(=O)Cn2nc(C)c3ccccc3c2=O)c(C)c1`, for which the superoxide response (% of plate) is 114%.

As for `CC(C)(C)NC(=O)COc1ccc(CNc2ccc3[nH]c(=O)[nH]c3c2)cc1`, the superoxide response (% of plate) is 96.2%.

On to `CC(=O)c1ccc2c(c1)c1ccccc1n2CC(C)C`, for which the superoxide response (% of plate) was 107%.

On to `O=C(CN1CCN(c2ccccn2)CC1)Nc1ccc(Br)cc1`, for which the superoxide response (% of plate) was 111%.

With `CC(=O)NC1=NN(C(C)=O)C(C)(CCS(=O)(=O)c2ccc(Cl)c(Cl)c2)S1` (configuration not stated), the superoxide response (% of plate) was 101%.

As to `CC1CCCN(S(=O)(=O)c2ccc(C(=O)Nc3nnc(-c4ccncc4)o3)cc2)C1` (configuration not stated), the superoxide response (% of plate) is 111%.

Consider `CSc1ncc(Cl)c(C(=O)Nc2cc(C)ccc2C)n1`, for which the superoxide response (% of plate) is 95.3%.

Regarding `CCCC(C)C(=O)OCC(=O)Nc1c(Br)cc(C)cc1Br` (configuration not stated), the superoxide response (% of plate) is 101%.

With `CCn1c2ccccc2c2cc(NC(=O)CNC)ccc21`, the superoxide response (% of plate) was 107%.

Turning to `NC(=S)Nc1c(Cl)cccc1Cl`, the superoxide response (% of plate) is 109%.

In the case of `CC(C)NC(=O)/C(C#N)=C\c1ccc(N(C)C)c(Br)c1`, the superoxide response (% of plate) is 88.1%.

As for `Cc1ccc2cccc(S(=O)(=O)N3CCN(c4ccccc4F)CC3)c2n1`, the superoxide response (% of plate) was 119%.

In the case of `COc1ccc(NC(C)=O)cc1NC(=O)CN1CCN(c2ccccn2)CC1`, the superoxide response (% of plate) was 103%.

As to `CCn1c2ccccc2c2cc(CC(N)=O)ccc21`, the superoxide response (% of plate) is 111%.

Turning to `COc1cc(-c2nnn(CC(=O)NCc3ccccc3)n2)cc(OC)c1OC`, the superoxide response (% of plate) is 100%.

Consider `O=C(CSc1ccc(-c2ccc(-n3cccn3)cc2)nn1)Nc1ccc([N+](=O)[O-])cc1`, for which the superoxide response (% of plate) is 95.7%.

Values taken from PubChem BioAssay AID434994 (NMMLSC, 2010).
